# The whole screen tested about 220,000 compounds, of which about 3,300 (1.5%) were called active.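 The calls were made as follows: active = compounds that cut the protein-peptide binding signal by more than 50% relative to plate controls in a single-dose test; inactive = the rest.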 What follows is part of a selection rich in actives, with near analogues and random picks from the rest.
# Molecular target: Induced myeloid leukemia cell differentiation protein Mcl-1 (Homo sapiens) (UniProt Q07820)
# Assay: Mcl-1/Noxa binding inhibitors, primary screen, biochemical, TR-FRET, 1536-well (AID 1022);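 also: His-tagged Mcl-1 with rhodamine Noxa BH3 peptide and terbium anti-His antibody; 0% = Mcl-1 plus Noxa peptide wells and 100% = peptide-only wells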
# Settings: TR-FRET Mcl-1/Noxa peptide binding, 2 h; at 21.7 µM; hits give high values
# Chain of Induced myeloid leukemia cell differentiation protein Mcl-1 (Homo sapiens) (Q07820 whole entry, looked up): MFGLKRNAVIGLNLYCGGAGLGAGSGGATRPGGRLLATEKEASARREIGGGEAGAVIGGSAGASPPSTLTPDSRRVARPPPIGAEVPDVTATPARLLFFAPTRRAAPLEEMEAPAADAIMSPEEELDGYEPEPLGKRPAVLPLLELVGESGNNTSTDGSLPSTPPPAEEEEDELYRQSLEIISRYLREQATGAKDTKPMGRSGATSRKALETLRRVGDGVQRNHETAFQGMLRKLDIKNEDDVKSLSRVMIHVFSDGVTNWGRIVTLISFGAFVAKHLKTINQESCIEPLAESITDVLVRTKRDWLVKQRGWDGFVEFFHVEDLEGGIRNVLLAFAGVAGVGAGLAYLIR
row,Structure (SMILES),inhibition
1,O=C(N/N=C/c1ccc([N+](=O)[O-])o1)c1cn(-c2ccccc2)nc1-c1ccc(F)cc1,65.5% (active)
2,O=c1cc(CN2CCN(S(=O)(=O)/C=C/c3ccccc3)CC2)c2ccc(O)cc2o1,57.9% (active)
3,Cc1ccccc1NC(=S)Nc1cccc([N+](=O)[O-])c1,11.3% (inactive)
4,CCCCSc1nc2ccccc2[nH]1,12.9% (inactive)
5,NC(=S)Nc1c(Cl)cccc1Cl,-2.54% (inactive)
6,NCC(=O)c1cccc2ccc[n+]([O-])c12,17.5% (inactive)
7,FC(F)(F)c1ccc(-n2cn[nH]c2=S)cc1,-8.38% (inactive)
8,CCCc1nc2oc3c(=O)[nH]cnc3c2c2c1COC(C)(C)C2,-3.33% (inactive)
9,CCOc1ccc(NC(=S)NC(=O)/C=C/c2ccc(OC)cc2)c([N+](=O)[O-])c1,63.1% (active)
10,Cn1nccc1NC(=O)Nc1ccc(OC(F)(F)F)cc1,-2.66% (inactive)
11,COc1ccc(NC(=O)/C(Cl)=C(/Cl)S(=O)Cc2ccc(C)cc2)cn1 (centres undefined),65.8% (active)
12,Fc1ccccc1OCCSc1nc2ccccc2o1,60.4% (active)
13,CCn1c2ccccc2c2cc(NC(=O)CNC)ccc21,43.9% (inactive)
14,CN(C)NC(=O)c1csnc1-c1c(Cl)cccc1Cl,8.82% (inactive)
15,COc1ccc(Nc2cc(Cl)ccc2C(=O)O)cn1,11% (inactive)
16,O=C(CN1CCN(S(=O)(=O)/C=C/c2ccccc2)CC1)Nc1ccc(N2CCOCC2)cc1,9.11% (inactive)
17,Cn1nccc1NC(=O)CC(CC(=O)O)c1ccccc1 (centres undefined),-13% (inactive)
18,O=C(COC(=O)/C=C/c1ccc2c(c1)OCO2)NC1CCS(=O)(=O)C1 (centres undefined),16% (inactive)
19,O=S(=O)(c1ccc(Cl)cc1)N1CCCN(c2ccc(C(F)(F)F)cn2)CC1,15.1% (inactive)
20,CC(C)(C)c1cc(NC(=O)NN2CCOCC2)nn1-c1c(Cl)cc(Cl)cc1Cl,2.67% (inactive)
21,Cc1cc(-c2n[nH]c(=S)n2/N=C/C(Br)=C/c2ccccc2)n[nH]1,59.6% (active)
22,O=C1CC(Sc2ncn[nH]2)C(=O)N1c1ccccc1 (centres undefined),54.4% (active)
23,COc1ccc(CN2CCOC2=O)cc1OC,6.85% (inactive)
24,CC(=O)Nc1ccc(NC(=O)CSc2ncnc3c2cnn3Cc2ccccc2)cc1,9.1% (inactive)

row,Structure (SMILES),inhibition
1,Fc1ccccc1N=C1Nc2cccc3cccc1c23,16.1% (inactive)
2,Fc1ccc(NC(=S)N2CCc3[nH]c4ccccc4c3C2)cc1,14.9% (inactive)
3,Cn1cnc([N+](=O)[O-])c1Sc1n[nH]c(N)n1,3.28% (inactive)
4,Cc1nc(N)sc1N=Nc1c(C)n(C)n(-c2ccccc2)c1=O,13% (inactive)
5,O=C(Cc1cccs1)Nc1nnc(C2CC2)s1,-2.68% (inactive)
6,Oc1ccc(N=Nc2nccs2)c(O)c1,-33.2% (inactive)
7,CC(=O)NC(=S)Nc1ccc(NC(=O)c2cccnc2)cc1,1.75% (inactive)
8,CC(=O)Nc1cc(C(=O)O)ccc1S(=O)(=O)c1ccc(Cl)cc1,57.8% (active)
9,CCCSc1nc2c(c(=O)n(C)c(=O)n2C)n1Cc1ccc(C)cc1,-4.96% (inactive)
10,Cc1ccnc(N2CCC(C(=O)NC3CCCCCC3)CC2)n1,-9.93% (inactive)
11,CC(=O)N/C(=C\c1ccc(F)cc1)C(=O)NC(Cc1ccccc1)C(=O)O (centres undefined),-9.17% (inactive)
12,Cc1cc(N2CCN(c3ccccc3)CC2)nc(N2CCOCC2)n1,14.2% (inactive)
13,COc1cccc(N2C(=O)CC(N3CCc4ccccc4C3)C2=O)c1 (centres undefined),-10.9% (inactive)
14,COc1cccc2c(O)cc(=O)n(C)c12,-20.5% (inactive)
15,Cc1ccc(Cn2c(NC(=O)c3ccco3)nc3ccccc32)cc1,1.28% (inactive)
16,Cc1cc(C(=O)NNS(=O)(=O)c2ccccc2C(F)(F)F)nn1C(C)(C)C,-0.45% (inactive)
17,COc1cc2c3c(c1)/C(=C1/SC(=S)NC1=O)C(=O)N3C(C)(C)C=C2C,64% (active)
18,CCc1nnc(NC(=O)/C=C/c2ccc(C)o2)s1,19.4% (inactive)
19,O=C(N/N=C/c1ccccn1)c1cccnc1,-27.9% (inactive)
20,COc1ccc(CC(=O)Nc2ccccc2NC(=O)c2ccco2)cc1OC,36.8% (inactive)
21,Cc1cc(OCCCN2CCN(Cc3ccccc3)CC2)ccc1[N+](=O)[O-],27.1% (inactive)
22,CCn1c(COc2ccccc2)nnc1SCC(=O)NCc1ccco1,-18.1% (inactive)
23,Oc1c(C(c2ccccn2)N2CCOCC2)ccc2cccnc12 (centres undefined),5.37% (inactive)
24,COc1ccc(/C=C/C(=O)Nc2ccc(C)cc2)cc1S(=O)(=O)N1CCOCC1,8.12% (inactive)

row,Structure (SMILES),inhibition
1,CC[C@H]1CN2CCc3cc(OC)c(OC)cc3[C@@H]2C[C@@H]1C[C@H]1NCCc2cc(OC)c(OC)cc21,22.4% (inactive)
2,Cc1ccc(NS(=O)(=O)c2ccc(C)c(NC(=O)COc3ccc4ccccc4c3)c2)c(C)c1,-15.7% (inactive)
3,S=c1[nH]nc(-c2cccnc2)n1/N=C/C(Cl)=C\c1ccccc1,32.3% (inactive)
4,Cc1cc(=O)n2[nH]c(-c3sccc3-n3c(C)ccc3C)cc2n1,50.6% (active)
5,O=C(Cn1nnc(-c2ccccc2)n1)NCc1ccccc1,-34.6% (inactive)
6,O=c1cc(CO)oc(C(Nc2cccc(C(F)(F)F)c2)c2ccccn2)c1O (centres undefined),70% (active)
7,O=C1NC[C@@H](Cc2ccc(O)cc2)N(CCc2cccc(F)c2)C1=O,6.16% (inactive)
8,COCCN1C2=C(COC(C)(C)C2)C(=S)NC1c1ccccc1 (centres undefined),1.37% (inactive)
9,CCn1c(CN2C(=O)CSc3ccccc32)n[nH]c1=S,-15.7% (inactive)
10,CCn1cc(C(=O)NCc2ccc3c(c2)OCO3)c2cc(OC)c(OC)cc2c1=O,74.5% (active)
11,COc1ccccc1/C=C/C=N/NC(=O)CN1CCN(Cc2ccccc2)CC1,0.78% (inactive)
12,Cc1nn(CC(=O)Nc2ccc(N(C)C)cc2)c(C)c1[N+](=O)[O-],73.9% (active)
13,COc1ccc(NC(=O)COc2ccc(C(=O)OCC(=O)N(C)C3CCS(=O)(=O)C3)cc2OC)cc1 (centres undefined),-10.9% (inactive)
14,CCOc1cc(/C=C(\C#N)c2nc(-c3cccs3)c(NC(C)=O)s2)ccc1O,24.5% (inactive)
15,Nc1nnnn1CC(=O)N/N=C/c1ccc(-c2cccc(Cl)c2)o1,39.1% (inactive)
16,CCn1c(SCC(=O)Nc2sc(C)c(C)c2C#N)nnc1C1CC1,29.1% (inactive)
17,O=C(CSc1nc2ccccc2s1)Nc1ccc(C(=O)O)cc1,2.75% (inactive)
18,C#CCO[C@@H]1C[C@H](n2cnc3c(=O)[nH]c(NC(=O)C(C)C)nc32)O[C@@H]1CO,-275% (inactive)
19,CCC1=C/C(=C\c2ccc3c(c2)OCO3)C(=O)S1,55.4% (active)
20,Cc1cc(NC(=O)Nc2ccc(Cl)cc2)n(-c2ccccc2)n1,-3.74% (inactive)
21,Cc1ccc2c(c1)c1ncn(Cc3ccc(F)cc3)c(=O)c1n2C,-20.4% (inactive)
22,Cn1nc(C(C)(C)C)c([N+](=O)[O-])c1C(N)=O,5.22% (inactive)
23,O=C(Nc1ccccc1)N1CCN(C2c3ccccc3-c3ccccc32)CC1,-0.05% (inactive)
24,COC(=O)c1nc(NC(=O)c2ccc(C(C)(C)C)cc2)n[nH]1,69.2% (active)

row,Structure (SMILES),inhibition
1,CC(O)c1nc2c(c(=O)n(C)c(=O)n2C)n1C (centres undefined),-1.58% (inactive)
2,O=[N+]([O-])c1ccc(N=Cc2c(O)ccc3ccccc23)cc1,-1.02% (inactive)
3,Cc1nnc(SC(C(=O)c2ccccc2)c2ccccc2)[nH]c1=O (centres undefined),-5.97% (inactive)
4,COc1cc(OC)c(-n2c(C)cc(C=O)c2C)cc1Cl,13.7% (inactive)
5,Nc1nnn(CC(=O)N/N=C/c2ccccc2)n1,-7.14% (inactive)
6,COC(=O)/C=C\C(=O)Nc1cccc([N+](=O)[O-])c1,64.5% (active)
7,Cc1ccc(C2Nc3ccccc3C(=O)N2CCN2CCNC2=O)cc1 (centres undefined),-12.9% (inactive)
8,Cn1c2ccccc2c(=O)c2c(=O)n(Cc3ccco3)c(COc3ccccc3)nc21,60% (active)
9,O=C(O)Cc1sc(-c2ccc(C(=O)O)cc2)nc1-c1ccccc1,15.3% (inactive)
10,Cc1ccc(Nc2nnc(SCC(=O)c3cc4ccccc4o3)s2)cc1C,24.3% (inactive)
11,CC(NC(=S)NNS(=O)(=O)c1ccc(C(C)(C)C)cc1)c1ccccc1 (centres undefined),-17.7% (inactive)
12,COc1ccc(COCCN2CCN(S(=O)(=O)c3ccccc3)CCC2=O)cc1,4.91% (inactive)
13,Cc1ccc(/C=N/NC(=S)Nc2cccc(S(=O)(=O)N(C)C)c2)o1,-90.2% (inactive)
14,Cc1ccc(NNC(=O)c2c(F)cccc2Cl)cc1Cl,0.81% (inactive)
15,CC(=O)Nc1cccc(/C(C)=N/NC(=O)c2ccccc2Cl)c1,12.1% (inactive)
16,CCOc1ccc(/C=N/Nc2nncc(-c3ccccc3)n2)cc1OC,14.2% (inactive)
17,CC(=O)N1N=C(c2ccncc2)OC1(Cc1ccccc1)Cc1ccccc1,5.2% (inactive)
18,O=C(CSc1ncn[nH]1)Nc1nc(-c2cccc([N+](=O)[O-])c2)cs1,0.73% (inactive)
19,O=C(C1=C(O)C(=O)N(Cc2ccccc2)C1c1ccco1)c1ccco1 (centres undefined),24.5% (inactive)
20,COc1ccc(N2C(=O)c3ccccc3NC2c2ccc(OC)c(CN3CCOCC3)c2)cc1 (centres undefined),7.79% (inactive)
21,O=C1CCCC(O)=C1N=Nc1ccc(S(=O)(=O)N2CCOCC2)cc1,23.9% (inactive)
22,O=C(NCCCN1CCN(c2ccc(F)cc2)CC1)Nc1ccc([N+](=O)[O-])cc1,52% (active)
